Inhibition data for 94 compounds are collected here from PubChem BioAssay AID2315 (National Center for Advancing Translational Sciences (NCATS), 2010).

About 27,000 (9.3%) of roughly 290,000 compounds were called active. Cut-off read from the data, not from the text of the source: active = inhibition mostly above about 28% (no sharp cut-off); inactive = mostly below about 43%. The full list was thinned out, with actives kept by preference.

The nature of this test: A qHTS for Small Molecule Inhibitors of Shiga Toxin. Note: 0% is about no effect. The conditions noted are these: Vero cells, Shiga toxin protein synthesis inhibition reporter; at 38.7 µM, active compounds read high. (qHTS replaces the single test concentration by a dilution series.)
Turning to `O=C(Nc1ccc(-c2csc(Nc3cccc(C(F)(F)F)c3)n2)cc1)c1cccc(C(F)(F)F)c1`, the inhibition (commonly the drop in the measured response relative to a control, in per cent) was -5.94% (inactive). Regarding `C=CCn1c(CNC(=O)c2ccco2)nnc1SCC(=O)c1ccc(OC)cc1`, the inhibition is -12.2% (inactive).

Turning to `Cc1ccc(C(C)C)cc1OCC(=O)Nc1ccccc1N1CCCC1`, the inhibition is 38.7% (inactive). For `O=C(Cn1c(NCCO)nc2ccccc21)c1ccc(Cl)cc1Cl`, the inhibition was -8.74% (inactive). Regarding `COC(=O)c1sc(NC(=O)c2csc3c2CCCC3)nc1C`, the inhibition is 76.1% (active). The result for `COc1cccc(-c2nc(CS(=O)(=O)CC(=O)NCCc3ccc(OC)c(OC)c3)c(C)o2)c1` reads -8.6% (inactive). The result for `O=C(NCCCN1CCOCC1)c1cc(-c2cccc(O)c2)on1` reads 23.1% (inactive); that for `O=C(CNC(=O)c1cccnc1)N/N=C/c1cc(Br)c(O)c(Br)c1`, -3.98% (inactive); that for `CN1CCN(CCCCOc2cccc3ccccc23)CC1`, 29.7% (inactive). With `COCCNC(=O)C(c1ccc(C)cc1)N(C(=O)CCC(=O)Nc1ccccn1)c1cccc(C)c1` (centres undefined), the inhibition was 32.2% (inactive). The result for `COC(=O)c1nc(NC(=O)c2ccc(C(C)(C)C)cc2)n[nH]1` reads 10.9% (inactive); that for `Cc1ccc(OCCCn2c(=O)oc3ccccc32)cc1`, 52.4% (active); that for `O=C(Nc1ccc(F)cc1)c1ccc(S(=O)(=O)NCc2cccnc2)cc1`, 27.5% (inactive).

Regarding `C[C@@H]1O[C@@H](OC[C@H]2O[C@@H](Oc3cc(O)c4c(c3)O[C@H](c3ccc(O)c(O)c3)CC4=O)[C@H](O)[C@@H](O)[C@@H]2O)[C@H](O)[C@H](O)[C@H]1O`, the inhibition was -8.25% (inactive).

With `CC1C/C(=N/NC(=O)c2cccs2)CC(C)(C)C1` (centres undefined), the inhibition was 84.1% (active). The result for `COc1ccccc1CN1CCN(Cc2cc(OC)c(OC)cc2OC)CC1` reads 7.78% (inactive).

For `CC1CCN(C(=O)CCc2nnc3ccc(NCc4ccco4)nn23)CC1`, the inhibition was 12.6% (inactive). The result for `O=C(CSCc1ccc(Cl)cc1)N1CCN(Cc2ccc3c(c2)OCO3)CC1` reads 1.49% (inactive). In the case of `C/C(=N\NC(=O)Cc1ccc(F)cc1)c1ccc(F)cc1`, the inhibition is 11.6% (inactive). The result for `CCn1cc(CN2CCC(n3nccc3NC(=O)CCCc3ccccc3)CC2)c(C)n1` reads -4.01% (inactive); that for `CCOC(=O)CSc1nnc(NC(=O)c2cccc(S(=O)(=O)N3CCCC3)c2)s1`, -15% (inactive).

In the case of `COc1ccc(NC(=O)CCCC(=O)c2ccccc2)cc1`, the inhibition was 6.27% (inactive).

With `CCCCNC(=O)CN1C(=O)NC(Cc2ccccc2)(Cc2ccccc2)C1=O`, the inhibition was 2.69% (inactive).

`Cc1ccc2c(c1)N(C(=O)CCC(=O)NCc1cccnc1)CCO2`: the inhibition was 3.18% (inactive). The result for `NS(=O)(=O)c1ccc2nc(NC(=O)C3=COCCO3)sc2c1` reads 31.7% (active); that for `CCCc1cc(C(=O)Nc2ccc(C(=O)OC)cc2)cs1`, 28.2% (inactive); that for `Cc1ccc(N(C(=O)c2snc(C(N)=O)c2N)C(C(=O)NCC2CCCO2)c2c[nH]c3ccccc23)cc1` (centres undefined), 23.7% (inactive). Turning to `CC(=O)N[C@@H](C)C(=O)N1CCC(n2nccc2NC(=O)CCCc2ccccc2)CC1`, the inhibition was 57.5% (active). The result for `COc1ccc(-n2cc(-c3ccccc3)c3c(=S)nc[nH]c32)cc1` reads -14.3% (inactive); that for `NC(=S)N/N=C/c1ccc([N+](=O)[O-])cc1`, 4.32% (inactive). `S=C(Nc1cccnc1)Nc1ccccn1`: the inhibition is -1.64% (inactive). As for `CC(C)C(=O)OCC(=O)Nc1ccc2c(c1)CCC2`, the inhibition is 14.2% (inactive). Regarding `COc1cccc2cc(-c3cc(=O)oc4cc(C)c(O)cc34)oc12`, the inhibition was 0.992% (inactive). The result for `O=S(=O)(Nc1ccc2nc(-c3ccco3)[nH]c2c1)c1ccccc1` reads 70.6% (active); that for `CCc1ccc(OCC(=O)OC(C)C(=O)NC2CC2)cc1` (centres undefined), -3.01% (inactive).

Regarding `O=C(Nc1nc2ccccc2s1)c1ccc2c(c1)OCO2`, the inhibition was 39.2% (active). On to `COc1cccc(OC)c1C(=O)N1CCN(Cc2cccnc2)CC1`, for which the inhibition was 11.9% (inactive). With `COc1ccc(CCNC(=O)C2CCCN(S(=O)(=O)c3ccc(OC)cc3)C2)cc1` (centres undefined) the figure was 2.44% (inactive). Regarding `O=C(CCS(=O)(=O)c1ccc2c(c1)NC(=O)CS2)NCc1ccccc1Cl`, the inhibition is 5.67% (inactive). The result for `CCOc1cc(/C=N/NC(=O)CN2CCCCC2)ccc1O` reads -8.43% (inactive). As for `COc1ccc(CN2CCCC(C(=O)c3ccc(Cl)cc3)C2)cc1Cn1cncn1` (centres undefined), the inhibition was -2.03% (inactive). With `CC(C)c1ccc(NC(=O)NC2CCCCC2)cc1` the figure was 107% (active); with `COc1ccc(NS(=O)(=O)c2ccc(NC(=S)NC(=O)CC(C)C)cc2)cc1`, -7.41% (inactive). The result for `O=C1C2C3C=CC(C4CC34)C2C(=O)N1/N=C/c1ccc(-c2ccccc2[N+](=O)[O-])o1` (centres undefined) reads 61.9% (inactive). In the case of `O=C(CSc1ccc(/C=N/NC(=O)c2cccc(F)c2)o1)Nc1ccccc1`, the inhibition is 44.3% (active). As for `O=C(O)CS/C(=C\c1ccc(F)cc1)c1nc2ccccc2s1`, the inhibition is 121% (active). The result for `CCCC(=O)N=c1sc2cccc(F)c2n1C` reads -7.62% (inactive). With `Cc1ccn2c(c1)nc(=O)c1cc(S(=O)(=O)N3CCC(C)CC3)ccc12` the figure was 14.3% (inactive); with `Cc1ccc(CC(=O)Nc2ccc(OC(F)F)c(Cl)c2)cc1C`, -4.66% (inactive); with `CCCn1c(C2CCCN2c2nc(-c3ccc(OC)cc3)cs2)nc2ccccc21` (centres undefined), 4.08% (inactive). For `Cc1ccc(S(=O)(=O)N2CCC(Oc3ccc(-n4cnnn4)cc3)CC2)cc1`, the inhibition was 1.93% (inactive). The result for `O=C1c2cccc3cccc(c23)C(=O)N1c1cccc(O)c1` reads -6.01% (inactive). The result for `CC(C)CC(CCc1ccccc1)OS(N)(=O)=O` (centres undefined) reads 7.41% (inactive); that for `CC(C)S(=O)(=O)c1csc(NC(=O)Nc2ccc(Cl)cc2)c1Cl`, 37.4% (inactive); that for `CC1CCCCN1CCCNc1ccc(C(CC(N)=O)NC(=O)c2ccccc2)cc1[N+](=O)[O-]` (centres undefined), -3.52% (inactive). For `COc1cccc(/C=N/Nc2ccc(Cl)nn2)c1`, the inhibition is 25.9% (inactive). On to `COc1cccc(CNS(=O)(=O)c2cc3c(cc2C)n(C)c(=O)c(=O)n3C)c1`, for which the inhibition was -2.17% (inactive).

In the case of `O=C(Cn1nc(C(F)(F)F)c2c1CCC2)NCc1ccc(F)cc1`, the inhibition was -2.3% (inactive). With `COc1ccc(C(C)=O)cc1COc1ccc(Cl)c(C)c1`, the inhibition was 7.61% (inactive). Consider `C=Cn1cc[n+](CC(=O)c2ccc(OC)c(OC)c2)c1`, for which the inhibition is -7.58% (inactive).

Turning to `O=C(Cc1ccc(Br)cc1)N1CCN(c2ccccn2)CC1`, the inhibition was 45.9% (active). The result for `COc1cccc(C(C(=O)NC2CCCC2)N(C(=O)c2ccco2)c2cccc(C(C)=O)c2)c1OC` (centres undefined) reads -12.2% (inactive). In the case of `C=CCn1c(=NC(=O)c2cccs2)sc2cc(NC(C)=O)ccc21`, the inhibition was 47.4% (active). Consider `Cc1ccc(C)c(N2CCN(S(=O)(=O)c3c(C)[nH]c(C)c3C(=O)N3CCCC3)CC2)c1`, for which the inhibition was 3.26% (inactive). With `COc1ccc2[nH]c(C(=O)Nc3ccccc3Cl)cc2c1` the figure was 46.8% (active); with `CCN(CC)CCN(C(=O)c1ccc(N2C(=O)CCC2=O)cc1)c1nc2cc3c(cc2s1)OCO3`, 29.6% (inactive).

With `Cc1nn(-c2ccccc2)c(NC(=O)c2cccs2)c(-c2ccc(Cl)cc2)c1=O`, the inhibition was 7.45% (inactive). With `NS(=O)(=O)c1ccc(CCNC(=O)c2nc(CS(=O)(=O)c3ccc(Cl)cc3)no2)cc1` the figure was -2.78% (inactive). Regarding `Cc1ccccc1CN(c1ccc(C(=O)NCC2CCCO2)cc1)S(C)(=O)=O` (centres undefined), the inhibition is -12.3% (inactive). With `Cc1nc(N2CCOCC2)c2c(C)c(C(=O)Nc3ccc(C(F)(F)F)cc3)sc2n1` the figure was -15.2% (inactive); with `COCc1ccc(C(=O)NC2CC(C)(C)Cc3c2cnn3-c2ccc(C)cc2)o1` (centres undefined), 21.9% (inactive); with `CCOc1ccc(N(C)S(=O)(=O)c2cnc[nH]2)cc1`, 10.4% (inactive). With `Cc1nc(NC(=O)C23CCC(C)(C(=O)O2)C3(C)C)sc1C` (centres undefined) the figure was -12.8% (inactive). Regarding `CCOc1cc(-c2cc(-c3ccc(NC(C)=O)cc3)nc(N)c2C#N)ccc1O`, the inhibition is -1.91% (inactive). The result for `Cc1cc(C(=O)COC(=O)C2CC2)c(C)n1-c1ccc(F)cc1` reads 52.6% (active). The result for `O=C(CN1C(=O)c2ccccc2C1=O)NCc1ccc(C(=O)O)cc1` reads 5.13% (inactive); that for `COc1ccc(CNS(=O)(=O)c2cc(-c3cc(C)no3)ccc2C(C)C)cc1`, -15.5% (inactive); that for `C#CCSc1nnc(-c2sc3ccccc3c2Cl)o1`, 89.1% (active).

Consider `CC(=O)c1cc(C#N)c(SCC(=O)C(C)(C)C)nc1C`, for which the inhibition is 89.1% (active). The result for `Cc1ccc(NC(=O)COc2ccc(/C=N\NC(=O)c3cccnc3)cc2)cc1C` reads 11.2% (inactive). As to `COC(=O)c1ccc(/C=N/N2C(C)CCCC2C)cc1` (centres undefined), the inhibition is 66.3% (active). Turning to `Cc1cc(CNC(=O)c2cccc([N+](=O)[O-])c2)c2ccccc2n1`, the inhibition is 54% (inactive). With `CCOc1ccc(-c2noc(CCC(=O)NC3CCCC3)n2)cc1OC` the figure was -7.65% (inactive); with `O=C(Cn1cc(C(=O)C2CC2)c2ccccc21)Nc1ccccc1Cl`, -2.68% (inactive). With `CCc1ccc(OCC(=O)NCC(c2ccc(Cl)cc2)N2CCCCC2)cc1` (centres undefined) the figure was -3.91% (inactive); with `CC(NC(=O)c1ccc(N2CCNCC2)c([N+](=O)[O-])c1)C12CC3CC(CC(C3)C1)C2` (centres undefined), -0.798% (inactive).

As for `COc1ccc(NC(=O)c2cn(-c3ccccc3)nc2SC)cc1`, the inhibition is 43.3% (active). With `Cc1cccc(NC(=O)CSc2nnc(-c3ccco3)o2)c1` the figure was -23.3% (inactive); with `CCOc1ccc(NC(=O)C2CCN(C(=O)N3CCOc4ccccc43)CC2)cc1`, 7.11% (inactive).

Turning to `O=C(CSC(=S)N1CCOCC1)c1cc(Br)cc(Br)c1O`, the inhibition is -11.8% (inactive). With `Cn1cc(CCC(=O)NC2CC2)c2ccccc21` the figure was 11.7% (inactive); with `Cc1ccc(CS(=O)(=O)c2ncc(Cl)c(C(=O)Nc3nnc(C)s3)n2)cc1`, 116% (active); with `NS(=O)(=O)c1cc(C(=O)NCCOc2ccccc2)c(Cl)cc1Cl`, -6.15% (inactive). On to `Cc1cc(C)c[n+](-c2nc3ccccc3nc2[N-]S(=O)(=O)c2cccs2)c1`, for which the inhibition was 1.54% (inactive).
